Calls of active or inactive are those of the source.

Experiment [1] in a line: binders of probe aFSTL3 on microarray, primary screen, stem cell growth factor project, biochemical, small-molecule microarray, fluorescence 635/667 (AID 1064).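 Also: measures binding of the biotinylated anti-FSTL3 antibody to printed compounds.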 As to conditions: higher = more signal.
A short description of experiment [2]: binders from COS7 lysate, DM2A8 probe, primary screen, torsin A project, cell lysate, small-molecule microarray, fluorescence 635/667 (AID 1065). To be noted: higher = more signal, COS7 lysate expressing mutant human TOR1A.
Experiment [3] can be described thus: binders of probe aFGF2 on microarray, primary screen, stem cell growth factor project, biochemical, small-molecule microarray, fluorescence 635/667 (AID 1067).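 Also: measures binding of biotinylated aFGF2 protein to printed compounds on slides; z-score merges feature fluorescence and signal-to-noise across triplicate slides.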 To be noted: higher = more signal.
Experiment [4] is described as follows: binders of probe aFGF10 on microarray, primary screen, stem cell growth factor project, biochemical, small-molecule microarray, fluorescence 635/667 (AID 1071).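 Also: score merges 667 nm spot intensity and signal to noise from triplicate slides.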 To be noted: higher = more signal.
Experiment [5] concerns the target Neurogenic locus notch homolog protein 2 (Homo sapiens) (UniProt Q04721). Kind of experiment: Notch2 binders on small-molecule microarrays, primary screen, biochemical, small-molecule microarray, 635 nm fluorescence, stem cell growth factors (AID 1073). To be noted: Notch2 binding, higher = more signal.
For experiment [6], the target named is Pro-neuregulin-1, membrane-bound isoform (Homo sapiens) (UniProt Q02297). Kind of experiment: NRG1 binders on small-molecule microarrays, primary screen, psychiatric disease protein project, biochemical, small-molecule microarray, fluorescence 635/667 (AID 1075).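 Also: score combines 667 nm spot fluorescence with signal to noise.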 As to conditions: NRG1 binding, 635 nm fluorescence, higher = more signal.
Sequence of Pro-neuregulin-1, membrane-bound isoform (Homo sapiens) (Q02297 whole entry, looked up, the tested form may be a part, canonical isoform): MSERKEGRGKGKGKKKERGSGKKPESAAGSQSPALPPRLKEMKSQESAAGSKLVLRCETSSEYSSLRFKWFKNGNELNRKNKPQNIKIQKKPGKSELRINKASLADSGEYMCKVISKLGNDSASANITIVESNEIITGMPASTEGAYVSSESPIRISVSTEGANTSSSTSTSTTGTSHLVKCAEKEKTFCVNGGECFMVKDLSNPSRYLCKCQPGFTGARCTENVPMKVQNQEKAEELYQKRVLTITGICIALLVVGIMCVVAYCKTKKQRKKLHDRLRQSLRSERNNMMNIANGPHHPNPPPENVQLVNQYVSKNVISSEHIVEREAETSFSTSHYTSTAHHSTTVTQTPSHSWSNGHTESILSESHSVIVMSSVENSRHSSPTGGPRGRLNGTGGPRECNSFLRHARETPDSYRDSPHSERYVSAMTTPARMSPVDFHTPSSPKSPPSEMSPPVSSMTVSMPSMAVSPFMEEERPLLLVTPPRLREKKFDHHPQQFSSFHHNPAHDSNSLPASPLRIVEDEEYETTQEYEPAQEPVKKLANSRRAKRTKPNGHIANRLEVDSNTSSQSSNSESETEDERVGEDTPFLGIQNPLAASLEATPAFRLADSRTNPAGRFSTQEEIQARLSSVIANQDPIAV
Experiment [7] deals with Neuregulin-1 EGF-like domain. The experiment is described as follows: binders of neuregulin-1 EGF-like domain, primary screen, biochemical, small-molecule microarray, 635 nm fluorescence (AID 1081).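 Also: binding of the protein to compounds printed on small-molecule microarray slides.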 As to conditions: small-molecule microarray binding, higher = more signal.
Experiment [8] is described as follows: FRG1 promoter luciferase signal modulators, primary screen, FRG1 inhibition for FSHD, cell-based, C2C12 myotubes, firefly/Renilla luciferase, luminescence (AID 1084). To be noted: higher = more signal, called active from +8 up or from −8 down.
Experiment [9] can be described thus: binders of probe aFST on microarray, primary screen, stem cell growth factor project, biochemical, small-molecule microarray, fluorescence 635/667 (AID 1086).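 Also: score merges 667 nm fluorescence with signal-to-noise of each printed compound spot.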 To be noted: higher = more signal.
Experiment [10] in a line: binders of probe aHhip on microarray, primary screen, stem cell growth factor project, biochemical, small-molecule microarray, fluorescence 635/667 (AID 1087).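 Also: score merges spot fluorescence at 667nm with spot signal to noise ratio.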 To be noted: higher = more signal.
Experiment [11] has as its system PRMT1 (protein arginine N-methyltransferase 1). The experiment is described as follows: PRMT1 binders on small-molecule microarrays, primary screen, biochemical, small-molecule microarray, 635 nm fluorescence (AID 1088).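 Also: binding of Prmt1 protein to compounds spotted on small-molecule microarray slides.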 As to conditions: small-molecule microarray binding, higher = more signal.
The nature of experiment [12]: yeast growth modulation, basal conditions, primary screen, YJM789 clinical isolate, OD600, 24 h (AID 1089).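 Also: growth of clinical yeast isolate S. cerevisiae YJM 789 seeded 1000 cells per well; test concentration not given here.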 As to conditions: S. cerevisiae YJM789 growth, higher = more signal, called active from +8 up or from −8 down.
Experiment [13] is described as follows: fission yeast growth modulation, primary screen, strain 972, OD600, 24 h, no modulator (AID 1090).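 Also: basal condition with compound alone and no growth modifier present; test concentration not given here.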 As to conditions: S. pombe 972 growth, higher = more signal, called active from +8 up or from −8 down.
Experiment [14] can be described thus: S. cerevisiae growth modulation with rapamycin, primary screen, strain BY4716, OD600, 96 h (AID 1091). Also: test concentration not given here. To be noted: higher = more signal, called active from +8 up or from −8 down.
For experiment [15], the target named is Torsin-1A-interacting protein 2 (Homo sapiens) (UniProt Q8NFQ8). The experiment is described as follows: LULL1 binders on small-molecule microarray, primary screen, cell lysate, human LULL1 lysate, 635/667 nm fluorescence (AID 1092).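 Also: probe is lysate of COS7 cells overexpressing human LULL1; score merges per-feature 667 nm fluorescence with signal-to-noise.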 To be noted: hLULL1 lysate binding, 635 nm fluorescence, higher = more signal.
Sequence of Torsin-1A-interacting protein 2 (Homo sapiens) (Q8NFQ8 whole entry, looked up): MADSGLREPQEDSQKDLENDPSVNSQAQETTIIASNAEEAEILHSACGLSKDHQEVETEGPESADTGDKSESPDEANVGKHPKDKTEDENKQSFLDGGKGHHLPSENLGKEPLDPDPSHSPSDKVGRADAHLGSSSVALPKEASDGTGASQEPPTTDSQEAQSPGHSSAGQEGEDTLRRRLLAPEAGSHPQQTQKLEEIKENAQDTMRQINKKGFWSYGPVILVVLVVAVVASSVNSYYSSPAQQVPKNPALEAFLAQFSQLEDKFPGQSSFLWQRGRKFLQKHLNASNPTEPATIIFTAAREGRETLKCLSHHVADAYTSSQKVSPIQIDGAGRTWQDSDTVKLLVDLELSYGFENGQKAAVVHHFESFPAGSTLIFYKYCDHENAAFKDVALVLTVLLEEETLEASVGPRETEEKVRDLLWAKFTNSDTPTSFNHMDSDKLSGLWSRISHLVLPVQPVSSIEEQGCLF
Experiment [16] can be described thus: E. coli growth modulation, two-sided OD650, primary screen, E. coli filamentation project, strain DRC41, 24 h (AID 1093).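 Also: MC1000 strain lacking acrAB efflux and sulA so SOS filamentation is blocked; test concentration not given here.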 As to conditions: OD650, 24 h, higher = more signal, called active from +8 up or from −8 down.
Experiment [17] is described as follows: small-molecule microarray binders of probe aLefty2, primary screen, biochemical, biotinylated probe, 635/667 nm fluorescence (AID 1094).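 Also: score merges spot fluorescence near 667 nm with spot signal-to-noise ratio.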 As to conditions: higher = more signal.
In experiment [18] the test system is Noggin (protein binding on small-molecule microarray). The experiment is described as follows: Noggin binders on small-molecule microarray, primary screen, biochemical, 635/667 nm fluorescence (AID 1095).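 Also: score merges 667 nm feature fluorescence with signal to noise over triplicate slides.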 As to conditions: 635 nm fluorescence, higher = more signal.
Experiment [19] deals with Neurogenic locus notch homolog protein 3 (Homo sapiens) (UniProt Q9UM47). The experiment is described as follows: NOTCH3 binders on small-molecule microarray, primary screen, biochemical, 635/667 nm fluorescence (AID 1096). As to conditions: NOTCH3 binding, 635 nm fluorescence, higher = more signal.
Sequence of Neurogenic locus notch homolog protein 3 (Homo sapiens) (Q9UM47 whole entry, looked up): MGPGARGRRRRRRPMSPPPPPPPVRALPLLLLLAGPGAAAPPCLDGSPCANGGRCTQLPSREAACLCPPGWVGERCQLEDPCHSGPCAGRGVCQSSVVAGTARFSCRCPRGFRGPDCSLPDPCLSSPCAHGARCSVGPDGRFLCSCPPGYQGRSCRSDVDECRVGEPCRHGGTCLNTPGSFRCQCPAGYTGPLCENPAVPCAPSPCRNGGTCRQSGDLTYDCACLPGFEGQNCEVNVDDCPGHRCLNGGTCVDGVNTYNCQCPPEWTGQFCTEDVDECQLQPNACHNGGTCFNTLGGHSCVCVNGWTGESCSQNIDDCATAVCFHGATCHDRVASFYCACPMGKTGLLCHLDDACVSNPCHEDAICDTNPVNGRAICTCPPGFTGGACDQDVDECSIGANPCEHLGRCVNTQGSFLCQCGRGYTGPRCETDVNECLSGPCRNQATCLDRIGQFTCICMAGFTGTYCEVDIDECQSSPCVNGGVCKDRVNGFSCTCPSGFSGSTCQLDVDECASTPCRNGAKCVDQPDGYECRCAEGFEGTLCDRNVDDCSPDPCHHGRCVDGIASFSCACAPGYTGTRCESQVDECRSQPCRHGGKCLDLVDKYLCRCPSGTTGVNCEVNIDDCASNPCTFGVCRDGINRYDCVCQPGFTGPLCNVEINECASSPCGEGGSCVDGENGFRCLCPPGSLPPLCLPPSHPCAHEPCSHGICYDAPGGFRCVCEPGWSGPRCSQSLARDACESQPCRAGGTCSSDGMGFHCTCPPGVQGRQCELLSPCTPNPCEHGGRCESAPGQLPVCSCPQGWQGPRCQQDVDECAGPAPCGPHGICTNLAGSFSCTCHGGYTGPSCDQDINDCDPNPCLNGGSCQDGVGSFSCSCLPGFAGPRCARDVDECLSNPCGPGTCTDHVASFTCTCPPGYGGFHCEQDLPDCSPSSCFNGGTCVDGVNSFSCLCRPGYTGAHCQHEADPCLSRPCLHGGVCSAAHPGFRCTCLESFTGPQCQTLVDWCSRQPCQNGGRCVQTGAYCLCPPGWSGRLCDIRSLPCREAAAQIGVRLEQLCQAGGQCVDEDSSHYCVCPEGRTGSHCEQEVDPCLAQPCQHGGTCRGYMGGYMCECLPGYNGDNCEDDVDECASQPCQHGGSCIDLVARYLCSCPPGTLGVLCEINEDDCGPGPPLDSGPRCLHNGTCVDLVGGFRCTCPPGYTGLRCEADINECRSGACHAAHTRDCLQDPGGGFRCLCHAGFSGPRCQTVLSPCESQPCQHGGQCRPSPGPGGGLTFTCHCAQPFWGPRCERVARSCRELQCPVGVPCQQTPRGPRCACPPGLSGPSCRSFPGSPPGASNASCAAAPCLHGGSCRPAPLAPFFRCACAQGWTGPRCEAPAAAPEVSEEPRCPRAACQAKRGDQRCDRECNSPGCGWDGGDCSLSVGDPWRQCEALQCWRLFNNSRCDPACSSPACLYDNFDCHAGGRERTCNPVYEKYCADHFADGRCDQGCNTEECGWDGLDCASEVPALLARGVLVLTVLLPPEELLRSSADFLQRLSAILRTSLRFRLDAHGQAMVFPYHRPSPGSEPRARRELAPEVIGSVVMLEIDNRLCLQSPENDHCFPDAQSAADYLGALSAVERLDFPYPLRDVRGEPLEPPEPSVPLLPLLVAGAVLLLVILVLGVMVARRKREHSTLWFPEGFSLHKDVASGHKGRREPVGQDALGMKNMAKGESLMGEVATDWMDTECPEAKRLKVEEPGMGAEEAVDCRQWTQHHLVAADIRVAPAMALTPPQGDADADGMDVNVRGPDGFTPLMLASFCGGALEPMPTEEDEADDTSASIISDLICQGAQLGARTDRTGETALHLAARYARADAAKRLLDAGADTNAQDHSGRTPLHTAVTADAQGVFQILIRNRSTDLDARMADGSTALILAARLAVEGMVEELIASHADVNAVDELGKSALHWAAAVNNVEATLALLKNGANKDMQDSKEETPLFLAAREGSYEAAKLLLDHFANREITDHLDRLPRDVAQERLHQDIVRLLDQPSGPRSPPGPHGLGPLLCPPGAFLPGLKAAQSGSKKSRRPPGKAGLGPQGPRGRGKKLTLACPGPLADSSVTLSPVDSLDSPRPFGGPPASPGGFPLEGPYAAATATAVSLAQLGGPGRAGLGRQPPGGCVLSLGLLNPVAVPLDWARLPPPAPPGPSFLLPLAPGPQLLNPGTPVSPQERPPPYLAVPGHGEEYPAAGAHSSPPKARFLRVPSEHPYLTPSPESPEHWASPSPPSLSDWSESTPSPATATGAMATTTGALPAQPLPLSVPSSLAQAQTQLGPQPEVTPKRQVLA
The nature of experiment [20]: small-molecule microarray binders of probe aEGFR, primary screen, biochemical, biotinylated probe, 635/667 nm fluorescence (AID 1097).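 Also: probe is a biotinylated anti-EGFR antibody binding compounds printed on slides; score combines fluorescence near 667 nm and signal to noise of each spot.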 As to conditions: higher = more signal.

On to `CCOC(=O)[C@H](CC(C)C)NC(=O)CCC1CC(OC(=O)NCc2ccc3c(c2)OCO3)CC2(CCCC(COC(=O)NCCOc3ccccc3)O2)O1` (stereo not given in full), for which the composite z-score is -0.538 in experiment [1]; 0.143 in experiment [2]; -0.11 in experiment [3]; 0.652 in [4]; 1.36 in experiment [5]; 0.843 in [6]. Besides, the composite z-score in [7] is 0.943; in [9], 0.0762; in experiment [10], 0.276; in [11], 1.17; in experiment [15], 1.68; in experiment [17], -0.0928. Besides, the values for the composite z-score in experiment [18], in [19] and in experiment [20] were 0.878, 1.11 and -0.013, respectively. Also, the z-score in experiment [8] was 0.929 (inactive); in [12], -0.337 (inactive); in [13] it was 0.774 (inactive); in experiment [14] it was -0.211 (inactive); in experiment [16], 0.097 (inactive).

Regarding `CC(C)(C)N1C(=O)[C@H]2[C@H]3[C@H](O)[C@H](O)CC(=NNC(=O)OCc4ccccc4)[C@@H]3CC[C@H]2C1=O`, the composite z-score in experiment [1] was -0.387; in experiment [2], 0.376; in experiment [3], -0.136; in [4] it was 0.64; in [5], 0.447; in experiment [6], -0.0123. The composite z-score in [7] was 0.254; in experiment [9] it was 0.278; in experiment [10], -0.161; in experiment [11], 0.561; in experiment [15], 0.883; in experiment [17], -0.0824. The composite z-score turned out to be 0.457 in [18], 0.586 in experiment [19] and 0.172 in [20]. Besides, the z-score was 0.674 (inactive) in [8]; -0.668 (inactive) in experiment [12]; 0.588 (inactive) in experiment [13]; 9.42 (active) in experiment [14]; 0.45 (inactive) in [16].

For `CC(=O)OC[C@H]1O[C@H](C#CCC2CCCCC2)C=C[C@@H]1OC(C)=O`, the composite z-score was -0.785 in experiment [1]; 0.547 in experiment [2]; -0.0739 in experiment [3]; 0.494 in experiment [4]; 0.207 in [5]; 0.833 in experiment [6]. For the same compound, the composite z-score in experiment [7] is 0.828; in [9] it was -0.0607; in [10] it was -0.0618; in experiment [11], 1.18; in [15], 1.17; in [17], -0.194. The composite z-score was determined as 0.598 in experiment [18], 0.568 in experiment [19] and 0.0698 in experiment [20]. The z-score in experiment [8] was 1.23 (inactive); in experiment [12], 0.877 (inactive); in experiment [13], -15.5 (active); in [14] it was -0.525 (inactive); in experiment [16], 1.1 (inactive).

Take `C#CCCCON=C1C[C@@H](O)[C@@H](O)[C@@H]2[C@@H]3C(=O)N(C[C@@H]4CCCO4)C(=O)[C@@H]3CC[C@H]12`: the composite z-score in experiment [1] is -0.444; in [2], 0.368; in experiment [3] it was -0.168; in experiment [4], 0.188; in [5], 0.53; in experiment [6], 0.43. In addition, the composite z-score in experiment [7] was 0.475; in experiment [9], 0.0653; in experiment [10] it was -0.353; in experiment [11] it was 0.81; in experiment [15], 1.22; in [17] it was -0.134. Moreover, the composite z-score is 0.463 in experiment [18], 0.607 in experiment [19] and -0.0828 in experiment [20]. Besides, the z-score in experiment [8] was 0.164 (inactive); in [12], 0.426 (inactive); in experiment [13] it was 0.775 (inactive); in [14] it was 0.749 (inactive); in [16], 0.397 (inactive).

In the case of `CC(=O)OC[C@H]1O[C@H](CC=NOC[C@@H](O)COCc2ccco2)C=C[C@@H]1OC(C)=O`, the composite z-score in [1] is -0.37; in experiment [2], 2.66; in experiment [3] it was -0.186; in [4] it was -0.153; in [5] it was -0.315; in experiment [6] it was -0.974. The composite z-score is 0.717 in experiment [7]; 0.621 in experiment [9]; 0.212 in experiment [10]; 1.54 in experiment [11]; -0.275 in experiment [15]; 0.0658 in [17]. Also, the composite z-score in experiment [18] was 1.77; in experiment [19], -0.084; in [20], 0.495. Also, the z-score in experiment [8] was -1.31 (inactive); in experiment [12], 0.441 (inactive); in [13], -0.0992 (inactive); in experiment [14], 0.116 (inactive); in experiment [16], 0.53 (inactive).

The record behind these values is PubChem BioAssay.
